# Results as given in PubChem BioAssay (NCI).
# Several values for one entry are separate records, joined by “and”; a condition that tells them apart may be missing. Equal values may be shown once. Compounds without any hit were thinned out: in the full panel of roughly 83,000, 20% have a hit.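 Single-dose data. Exposure time 48 hours. Values below 10 considered active.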 A number with no mark means an inactive call. Activity calls are given as the source filed them.
# Columns and labels:
# Assay in all cases: NCI-60 one-dose screen, 48 h (100 = growth as untreated, 0 = no growth, -100 = all killed)
# NCI-H23 lung = test system: NCI-H23 lung
# NCI-H226 lung = test system: NCI-H226 lung
# NCI-H322M lung = test system: NCI-H322M lung
# HOP-62 NSCLC = test system: HOP-62 NSCLC
# NCI-H460 lung = test system: NCI-H460 lung
# HOP-92 NSCLC = test system: HOP-92 NSCLC
# NCI-H522 lung = test system: NCI-H522 lung
# A549/ATCC NSCLC = test system: A549/ATCC NSCLC
# 786-0 renal = test system: 786-0 renal
# COLO 205 colon = test system: COLO 205 colon
smiles,measurement,setting,value
Cc1[nH]c(-c2nc3ccccc3[nH]2)c(C)c1C(=O)NC(C)C1CCCCC1 (centres undefined),growth,NCI-H23 lung; 10 µM,87.1%
same,growth,NCI-H23 lung; 100 µM,-84.8% (active)
same,growth,NCI-H226 lung; 10 µM,81.1%
same,growth,NCI-H226 lung; 100 µM,-53% (active)
same,growth,NCI-H322M lung; 10 µM,89.1%
same,growth,NCI-H322M lung; 100 µM,-96.3% (active)
same,growth,HOP-62 NSCLC; 10 µM,95.5%
same,growth,HOP-62 NSCLC; 100 µM,-54.4% (active)
same,growth,NCI-H460 lung; 10 µM,98.1%
same,growth,NCI-H460 lung; 100 µM,-72% (active)
same,growth,HOP-92 NSCLC; 10 µM,78.7%
same,growth,HOP-92 NSCLC; 100 µM,-50.9% (active)
same,growth,NCI-H522 lung; 10 µM,80.9%
same,growth,NCI-H522 lung; 100 µM,-36.1% (active)
same,growth,A549/ATCC NSCLC; 10 µM,90.5%
same,growth,A549/ATCC NSCLC; 100 µM,-40.2% (active)
same,growth,786-0 renal; 10 µM,95.2%
same,growth,786-0 renal; 100 µM,-31.1% (active)
same,growth,COLO 205 colon; 10 µM unless noted,-60.3% [100 µM] (active)
CC(C(=O)O)n1cc(C#N)c(=O)[nH]c1=O (centres undefined),growth,NCI-H23 lung; 10 µM unless noted,108% and 111%
same,growth,NCI-H226 lung; 10 µM unless noted,93.3% and 94.8%
same,growth,NCI-H322M lung; 10 µM unless noted,112% and 111%
same,growth,HOP-62 NSCLC; 10 µM unless noted,92.5% and 98.8%
same,growth,NCI-H460 lung; 10 µM unless noted,115% and 112%
same,growth,HOP-92 NSCLC; 10 µM unless noted,93.2% and 98.4%
same,growth,NCI-H522 lung; 10 µM unless noted,98.8% and 93.9%
same,growth,A549/ATCC NSCLC; 10 µM unless noted,103% and 108%
same,growth,786-0 renal; 10 µM unless noted,119% and 101%
same,growth,COLO 205 colon; 10 µM unless noted,103% and 112%
O=C1NC(=O)C2(CCc3ccccc32)N1 (centres undefined),growth,NCI-H23 lung; 10 µM unless noted,108% and 89.4%
same,growth,NCI-H226 lung; 10 µM unless noted,101% and 92.9%
same,growth,NCI-H322M lung; 10 µM unless noted,98.8% and 106%
same,growth,HOP-62 NSCLC; 10 µM unless noted,105% and 88.3%
same,growth,NCI-H460 lung; 10 µM unless noted,98.3% and 116%
same,growth,HOP-92 NSCLC; 10 µM unless noted,174%
same,growth,NCI-H522 lung; 10 µM unless noted,98.6% and 80.6%
same,growth,A549/ATCC NSCLC; 10 µM unless noted,97.4% and 91.4%
same,growth,786-0 renal; 10 µM unless noted,115% and 94.7%
same,growth,COLO 205 colon; 10 µM unless noted,97.4% and 108%
CNC(=O)c1cc(Oc2ccc(CC(=O)Nc3cc(C(C)(C)C)nn3C)cc2)ccn1,growth,NCI-H23 lung; 1 µM,50%
same,growth,NCI-H23 lung; 10 µM,49%
same,growth,NCI-H23 lung; 30 µM,48.9%
same,growth,NCI-H226 lung; 10 µM,61.6%
same,growth,NCI-H226 lung; 30 µM,49.4%
same,growth,NCI-H322M lung; 1 µM,92.5%
same,growth,NCI-H322M lung; 10 µM,93.4%
same,growth,NCI-H322M lung; 30 µM,105%
same,growth,HOP-62 NSCLC; 1 µM,55%
same,growth,HOP-62 NSCLC; 10 µM,77.6%
same,growth,HOP-62 NSCLC; 30 µM,75.1%
same,growth,NCI-H460 lung; 1 µM,79.4%
same,growth,NCI-H460 lung; 10 µM,66.7%
same,growth,NCI-H460 lung; 30 µM,80.7%
same,growth,HOP-92 NSCLC; 1 µM,74.7%
same,growth,HOP-92 NSCLC; 10 µM,93.5%
same,growth,HOP-92 NSCLC; 30 µM,92.6%
same,growth,NCI-H522 lung; 1 µM,74.3%
same,growth,NCI-H522 lung; 10 µM,54.9%
same,growth,NCI-H522 lung; 30 µM,71.7%
same,growth,786-0 renal; 1 µM,90.7%
same,growth,786-0 renal; 10 µM,100%
same,growth,786-0 renal; 30 µM,93.8%
same,growth,COLO 205 colon; 10 µM,77.1%
same,growth,COLO 205 colon; 30 µM,91.2%
CC(O)(CC(=O)CC(=O)c1ccccc1)c1ccccc1 (centres undefined),growth,NCI-H23 lung; 10 µM unless noted,102% and 87.4%
same,growth,NCI-H226 lung; 10 µM unless noted,93.9% and 86%
same,growth,NCI-H322M lung; 10 µM unless noted,116% and 105%
same,growth,HOP-62 NSCLC; 10 µM unless noted,106% and 99.2%
same,growth,NCI-H460 lung; 10 µM unless noted,94.2% and 101%
same,growth,HOP-92 NSCLC; 10 µM unless noted,100% and 94.7%
same,growth,NCI-H522 lung; 10 µM unless noted,90.9% and 96.4%
same,growth,A549/ATCC NSCLC; 10 µM unless noted,103% and 97.4%
same,growth,786-0 renal; 10 µM unless noted,101% and 106%
same,growth,COLO 205 colon; 10 µM unless noted,127%
NCCSC(C[N+](=O)[O-])c1ccccc1Cl (centres undefined),growth,NCI-H23 lung; 10 µM unless noted,95.6%
same,growth,NCI-H226 lung; 10 µM unless noted,99.1%
same,growth,NCI-H322M lung; 10 µM unless noted,91.7%
same,growth,HOP-62 NSCLC; 10 µM unless noted,106%
same,growth,NCI-H460 lung; 10 µM unless noted,98.2%
same,growth,HOP-92 NSCLC; 10 µM unless noted,102%
same,growth,NCI-H522 lung; 10 µM unless noted,66.6%
same,growth,A549/ATCC NSCLC; 10 µM unless noted,-26.9% (active)
same,growth,786-0 renal; 10 µM unless noted,101%
same,growth,COLO 205 colon; 10 µM unless noted,99.2%
